Screens (PubChem)
Hits are enriched below; roughly 9.3% of the tested compounds scored in any of these assays.
NPC1 prom act = NPC1 promoter activation. Huh7 NPC1 promoter luciferase reporter, 24 h. Potency, µM (series often up to 9.22 µM), inactives show at the highest dose activation, actives largely listed as activators. hit rate 2.4% among 320,000. AID 485313; note: % of control where 0% means no effect; nearly all actives have a fitted effect of over 60% in size
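NPC1 promoter–luciferase Huh7 cells; 24 h compound; luminescence.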
ELG1 genotox = induces genotoxicity in HEK293T cells with luciferase-tagged ELG1; HEK293T ELG1-luciferase reporter, luminescence, 16 h; Potency, µM (series often up to 46 µM), for inactives: at the top dose activity change, positive = activation, usual class: activators; hit rate 1.3% among 330,000; note: % of control where 0% means no effect; nearly all actives have a fitted effect of over 60% in size
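Cells (2,000/well) expressing the ELG1-luciferase fusion are dosed by pin tool and kept 16 hr at 37 °C, 5% CO2. Signal comes from ONE-Glo luciferase reagent after 30 min at room temperature.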
FLuc modulator = counter-screen for miR-21 project: firefly luciferase inhibitors or activators; P08659; Potency, µM (highest dose often 57.5 µM), without a hit: at the highest dose activity change, negative = inhibition, hits mostly inhibitors; hit rate 6.9% among 360,000; AID 588342; purified FLuc, Km substrates, luminescence inhibition;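 note: plate controls were vehicle for no effect and reference inhibitor for full effect; nearly all actives have a fitted effect of over 55% in size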
Target sequence (P08659 whole entry, looked up): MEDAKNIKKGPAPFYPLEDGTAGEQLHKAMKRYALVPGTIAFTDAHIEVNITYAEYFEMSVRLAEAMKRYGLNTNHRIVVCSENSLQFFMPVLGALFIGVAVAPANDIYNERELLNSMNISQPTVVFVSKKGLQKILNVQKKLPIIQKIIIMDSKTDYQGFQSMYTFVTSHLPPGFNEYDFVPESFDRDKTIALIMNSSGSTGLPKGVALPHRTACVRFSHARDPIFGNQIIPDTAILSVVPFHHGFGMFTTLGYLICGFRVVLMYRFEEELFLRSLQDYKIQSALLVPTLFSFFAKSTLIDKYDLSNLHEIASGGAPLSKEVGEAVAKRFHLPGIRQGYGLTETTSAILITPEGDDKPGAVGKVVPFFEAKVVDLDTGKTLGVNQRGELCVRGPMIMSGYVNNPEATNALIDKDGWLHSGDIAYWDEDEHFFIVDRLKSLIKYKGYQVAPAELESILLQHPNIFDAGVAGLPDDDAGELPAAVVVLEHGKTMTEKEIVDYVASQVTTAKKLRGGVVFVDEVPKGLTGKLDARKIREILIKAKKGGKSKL
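Purified P. pyralis luciferase, 10 nM final, with Km-level 10 uM D-luciferin and 10 uM ATP in 50 mM Tris acetate pH 7.5, 10 mM Mg acetate, 0.01% Tween-20, 0.05% BSA; 6-point qHTS titration about 60 µM downward; luminescence read.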
SMN2 splice up = increases expression of the SMN2 splice variant. HEK293 SMN2-luciferase splicing reporter, luminescence, 30-36 h. Potency, µM (top dose mostly 46.1 µM), inactives show top-dose activity change, positive = activation, actives largely listed as activators. hit rate 2.8% among 210,000; note: % of control where 0% means no effect; nearly all actives have a fitted effect of over 55% in size
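HEK293 cells carry an SMN2 […]–luciferase reporter in which exon 7 inclusion puts luciferase in frame. Cells were plated 10-12 h before compound addition, then incubated 30-36 h at 37C. ONE-Glo luminescence was read; sodium butyrate at 4.5 mM final served as control.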
Rab9 prom act = activators of Rab9 promoter | Huh7 Rab9 promoter-luciferase reporter, luminescence, 24 h | Potency, µM (series often up to 9.22 µM), without a hit: at the highest dose activation, negative = inhibition, actives largely listed as activators | AID 485297 | hit rate 2.8% among 320,000; note: % of control where 0% means no effect; nearly all actives have a fitted effect of over 60% in size
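Using Huh7 cells stably transfected with Rab9 promoter–luciferase, compounds were incubated 24 h at 37 °C, 5% CO2; luciferase luminescence was read 10 min after reagent addition.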
ELG1 DNA repair = blocks ELG1-dependent DNA repair in HEK293T cells; HEK293T ELG1-luciferase reporter, luminescence, 16 h; DNA damage induced by 5-fluorouridine; Potency, µM (highest dose often 46.1 µM), without a hit: top-dose activity change, negative = inhibition, hits mostly inhibitors; hit rate 2.3% among 330,000; AID 504467; note: % is set by controls: 0 for no effect and ±100 for the full control effect; nearly all actives have a fitted effect of over 55% in size
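DMSO vehicle served as the neutral condition. Each well held 2,000 cells given 5-fluorouridine plus compound; after 16 hr at 37 °C/5% CO2, ONE-Glo was added and luciferase measured 30 min later.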
Active calls of the source: *; [ ] = remark or other dose. Calls come from the whole dose curve; as a rule, active = well fitted curve in the direction sought with a large enough effect; inconclusive = small, poorly fitted or top-dose-only effect, or another doubt; inactive = no such curve, though single readings can be large; an effect the other way counts as inactive or inconclusive. Potency is the fitted concentration of half-maximal effect.

Screening CC1=NOC(=O)/C1=C\c1ccc(-c2cc(Cl)ccc2Cl)o1 returned NPC1 prom act -15.9%, ELG1 genotox -38.9%, FLuc modulator inconclusive, SMN2 splice up 21.6%, Rab9 prom act 0.0% and ELG1 DNA repair inconclusive.
Screening S=C(Nc1ccccc1)Nc1ccc(OCc2ccccc2)cc1 returned NPC1 prom act -3.1%, ELG1 genotox 0.7%, FLuc modulator 3.2%, SMN2 splice up -11.4%, Rab9 prom act 6.6% and ELG1 DNA repair 1.2%.
`CN(C)CCNC(=O)COc1ccc(Cl)cc1Cl` gave NPC1 prom act 0.2%, ELG1 genotox 1.5%, FLuc modulator 4.1%, SMN2 splice up -8.9%, Rab9 prom act -4.7% and ELG1 DNA repair 2.5%.
`COc1cc(/C=N/NC(=S)N/N=C/c2cc(OC)c(OC)c(OC)c2)cc(OC)c1OC` gave NPC1 prom act 25.1%, ELG1 genotox inconclusive, FLuc modulator 0.213µM*, SMN2 splice up 4.47µM*, Rab9 prom act 20.0% and ELG1 DNA repair inconclusive.
O=[N+]([O-])c1ccc(Cl)c(CN2CCC(O)CC2)c1 was read as NPC1 prom act 0.3%, ELG1 genotox 0.0%, FLuc modulator -1.1%, SMN2 splice up 5.5%, Rab9 prom act -2.5% and ELG1 DNA repair 3.3%.
For O=C(c1ccco1)N1CCN(c2ncccn2)CC1 the results were NPC1 prom act -2.0%, ELG1 genotox 7.3%, FLuc modulator -0.6%, SMN2 splice up 11.0%, Rab9 prom act 10.5% and ELG1 DNA repair inconclusive.
COC(=O)c1ccc(OCc2cc(=O)n3ccsc3n2)cc1 was read as NPC1 prom act inconclusive, ELG1 genotox 25.2%, FLuc modulator inconclusive, SMN2 splice up 14.1µM*, Rab9 prom act inconclusive and ELG1 DNA repair inconclusive.
`CCC(=O)Nc1ccc2oc(-c3cccnc3)nc2c1` gave NPC1 prom act inconclusive, ELG1 genotox inconclusive, FLuc modulator 16.9µM*, Rab9 prom act 3.55µM* and ELG1 DNA repair inconclusive.
`COc1ccc(Br)cc1CN(C)C(C)C(=O)Nc1cc([N+](=O)[O-])ccc1OC` (centres undefined) gave NPC1 prom act -0.5%, ELG1 genotox -2.0%, FLuc modulator 0.7%, SMN2 splice up -19.9%, Rab9 prom act -1.0% and ELG1 DNA repair inconclusive.
For Cn1cc(C(=O)Nc2ccccn2)c(=O)c2ccccc21 the results were NPC1 prom act inconclusive, ELG1 genotox inconclusive, FLuc modulator 15.1µM*, Rab9 prom act inconclusive and ELG1 DNA repair inconclusive.
Screening Cc1oc(-c2cccc(Cl)c2)nc1CN1CCC(C(=O)NC(C)c2ccccc2)CC1 (centres undefined) returned FLuc modulator -10.7% and SMN2 splice up 8.1%.
For O=C(/C=C/c1ccccc1Cl)Nc1ccccc1 the results were NPC1 prom act inconclusive, ELG1 genotox inconclusive, FLuc modulator 0.757µM*, Rab9 prom act 0.447µM* and ELG1 DNA repair inconclusive.
`Cc1nn(CC(=O)N2CCCCCC2)c(=O)c2cc3occc3n12` gave NPC1 prom act -0.7%, ELG1 genotox 1.1%, FLuc modulator 2.4%, Rab9 prom act -3.3% and ELG1 DNA repair 17.9%.
For O=C1N=C(N2CCN(c3ccccc3)CC2)S/C1=C\c1cn[nH]c1-c1ccccc1 the results were NPC1 prom act -1.4%, ELG1 genotox -11.6%, FLuc modulator -7.0%, SMN2 splice up -7.0%, Rab9 prom act 2.4% and ELG1 DNA repair 4.61µM*.
CCCCC(=O)N1CCN(c2nc3ccc(Br)cc3s2)CC1 was read as NPC1 prom act 24.2%, ELG1 genotox 6.2%, FLuc modulator inconclusive, Rab9 prom act -4.4% and ELG1 DNA repair inconclusive.
For O=C(CNC(=O)c1ccccc1)OCC(=O)N1N=C(c2ccc(Cl)cc2)CC1c1ccco1 (centres undefined) the results were NPC1 prom act 0.6%, ELG1 genotox 1.8%, FLuc modulator -4.0%, SMN2 splice up -10.0%, Rab9 prom act 5.2% and ELG1 DNA repair 10.2%.
Screening CCOc1ccc(C(=O)Nc2cccc(-c3nc4ccccc4[nH]3)c2C)cc1[N+](=O)[O-] returned NPC1 prom act -3.1%, ELG1 genotox -1.5%, FLuc modulator 9.53µM*, SMN2 splice up -9.8%, Rab9 prom act 1.6% and ELG1 DNA repair inconclusive.
`O=C(OCC(=O)N1CCOCC1)c1ccc2[nH]c3c(c2c1)CCCC3` gave NPC1 prom act -3.2%, ELG1 genotox -0.4%, FLuc modulator inconclusive, Rab9 prom act 2.8% and ELG1 DNA repair inconclusive.
For Cc1ccc(NC(=O)c2ccc3snnc3c2)cc1 the results were NPC1 prom act -1.8%, ELG1 genotox 3.7%, FLuc modulator -3.2%, Rab9 prom act 12.5% and ELG1 DNA repair -4.6%.
Screening CCOC(=O)CSc1nc2cc(OCC)ccc2cc1C#N returned NPC1 prom act inconclusive, ELG1 genotox 8.2µM*, FLuc modulator 4.26µM*, SMN2 splice up 22.4µM*, Rab9 prom act 2.82µM* and ELG1 DNA repair inconclusive.
`COC(=O)c1cc(Nc2cc(C)c3ccc(O)cc3n2)cc(C(=O)OC)c1` gave NPC1 prom act 0.4%, ELG1 genotox 4.7%, FLuc modulator 0.0%, Rab9 prom act 9.6% and ELG1 DNA repair inconclusive.
For Cc1ccc(C(=O)NCC(=O)Nc2ccc3c(c2)OCCO3)cc1 the results were NPC1 prom act -3.5%, ELG1 genotox 0.8%, FLuc modulator -4.6%, Rab9 prom act 12.5% and ELG1 DNA repair inconclusive.
`Cc1cccc(NC(=O)C(=O)C2C(=O)Nc3ccccc32)c1` (centres undefined) gave NPC1 prom act 20.5%, ELG1 genotox 3.7%, FLuc modulator 15.1µM*, Rab9 prom act 17.7% and ELG1 DNA repair 8.6%.
For CCc1ccc(NC(=O)CN2CCc3ccccc3C2)cc1 the results were NPC1 prom act 5.7%, ELG1 genotox inconclusive, FLuc modulator 23.9µM*, SMN2 splice up -15.5%, Rab9 prom act 11.8% and ELG1 DNA repair inconclusive.
For CC(=O)CCC1CC(c2ccc(Cl)cc2)=NO1 (centres undefined) the results were NPC1 prom act 1.12µM*, ELG1 genotox inconclusive, FLuc modulator 7.57µM*, Rab9 prom act 1.41µM* and ELG1 DNA repair inconclusive.
For O=C(Nc1ccc2c(c1)OCO2)C1CC(c2ccccc2Cl)=NO1 (centres undefined) the results were NPC1 prom act inconclusive, ELG1 genotox inconclusive, FLuc modulator 2.1%[2.3 µM], SMN2 splice up 15.3%, Rab9 prom act 2.51µM* and ELG1 DNA repair 18.8%.
